Rows were chosen to be rich in hits. Some 3.3% of all compounds tested hit in one or more screens of this group.
Sm TGR inh: blocks Schistosoma mansoni thioredoxin glutathione reductase; Q962Y6; purified TGR, DTNB reduction, TNB absorbance 405 nm; Potency, µM (series often up to 114 µM), without a hit: at the top dose activity change, negative = inhibition, hits mostly inhibitors; 3% of 360,000 active; note: nearly all actives have a fitted effect of over 60% in size
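Kinetic colorimetric format: TGR-catalysed, NADPH-driven DTNB reduction monitored via TNB absorbance. Enzyme dispensed at 20 nM; compound exposure 15 min at room temperature before reaction start.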
AmpC no deterg: AmpC beta-lactamase inhibition without detergent | Potency, µM (doses to about 57.1 µM), for inactives: at the highest dose activity change, negative = inhibition, hits mostly inhibitors | 0.52% of 330,000 active | AmpC nitrocefin hydrolysis, absorbance 480 nm, 0.0001% Triton | P00811 | AID 485341;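 note: plate controls were no compound for no effect and no enzyme for full effect; nearly all actives have a fitted effect of over 20% in size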
Target sequence (P00811 whole entry, looked up): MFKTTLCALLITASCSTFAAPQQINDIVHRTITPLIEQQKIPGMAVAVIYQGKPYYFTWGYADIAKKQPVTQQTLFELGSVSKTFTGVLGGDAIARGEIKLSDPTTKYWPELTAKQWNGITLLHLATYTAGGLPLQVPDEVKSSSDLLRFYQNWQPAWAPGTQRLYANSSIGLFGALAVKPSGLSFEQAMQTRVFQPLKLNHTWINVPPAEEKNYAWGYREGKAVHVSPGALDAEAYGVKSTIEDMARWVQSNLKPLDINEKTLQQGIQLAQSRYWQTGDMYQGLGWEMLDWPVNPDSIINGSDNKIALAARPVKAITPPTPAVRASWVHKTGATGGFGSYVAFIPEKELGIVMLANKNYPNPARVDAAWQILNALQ
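AmpC (5.3 nM in the dispensed reagent) in 20 mM phosphate pH 7.0 with 0.01% (detergent screen) or 0.0001% Triton X-100 was preincubated with compounds for 15 min at room temperature. Nitrocefin was then added from an 800 uM solution, and hydrolysis was followed at 480 nm.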
AmpC inh detg: inhibitors of E. coli AmpC beta-lactamase with detergent | AmpC hydrolysis of nitrocefin, absorbance 480 nm, 0.01% Triton | Potency, µM (series often up to 114 µM), for inactives: top-dose activity change, negative = inhibition, most hits filed as inhibitors | 0.041% of 370,000 active;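 note: 0% = no-compound wells and -100% = no-enzyme wells; nearly all actives have a fitted effect of over 25% in size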
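20 mM phosphate pH 7.0 + 0.01% (detergent screen) or 0.0001% Triton X-100; 5.3 nM AmpC reagent; cpd preinc 15 min RT; nitrocefin (800 uM stock) to start; A480 q20 s × 4 min; Activity was normalised to no-enzyme and no-compound control wells.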
Numbers without * were called inactive; ? = inconclusive; . = not tested or not shown. Calls come from the whole dose curve; as a rule, active = well fitted curve in the direction sought with a large enough effect; inconclusive = small, poorly fitted or top-dose-only effect, or another doubt; inactive = no such curve, though single readings can be large; an effect the other way counts as inactive or inconclusive. Unless noted, % is set by controls: 0 for no effect and ±100 for the full control effect; potency is the fitted concentration of half-maximal effect.

SMILES	Sm TGR inh	AmpC no deterg	AmpC inh detg
COc1ccccc1C(=O)C1CCCN(C(=O)c2ccccc2C(C)=O)C1 (stereo not given)	-8.7%	13.2%	?
COc1cc(OC)cc(C(=O)NN(CCC#N)C2=NS(=O)(=O)c3ccccc32)c1	-2.4%	-15.3%	-0.5%
O=C(CCc1n[nH]c(=O)[nH]c1=O)Nc1cccc([N+](=O)[O-])c1	-30.0%	-34.6%	2.9%
CN(C)S(=O)(=O)c1ccc(NC(=O)N2CCN(c3ccccc3)CC2)cc1	0.8%	-0.9%	3.6%
CCOC(=O)c1c(C)n(C(=O)c2ccco2)c(=O)n1C(=O)c1ccco1	35.5µM*	-14.5%	-7.1%
Cn1c(-c2ccccc2)c(C(=O)CCl)c2ccccc21	6.31µM*	-23.3%	1.1%
O=C1CC(c2ccccc2)c2cc(O)ccc2O1 (stereo not given)	22.4µM*	-16.0%	?
CCn1nc(C)c(CCN(C)C(=O)Nc2cc(OC)c(OC)c(OC)c2)c1C	-0.1%	.	1.5%
Cc1ccc(NC(=O)CSC(C)C(=O)OCC(=O)N2CCN(C(=O)c3ccco3)CC2)cc1 (stereo not given)	50.1µM*	-20.0%	-10.1%
CN(C(=O)CSc1nnc(COc2ccccc2)o1)c1ccccc1	-22.6%	.	-10.8%
CC1(C(=O)N/N=C/c2ccc([N+](=O)[O-])o2)CC1(Br)Br (stereo not given)	?	-4.2%	-6.5%
Cc1ccc([C@H]2Nc3ccc(S(=O)(=O)Nc4cccc(Cl)c4C)cc3[C@H]3C=CC[C@H]32)cc1	-2.2%	.	-9.8%
O=[N+]([O-])c1ccc(Cl)c([N+](=O)[O-])c1	2.24µM*	-14.0%	?
COc1ccc(CNC(=O)COC(=O)c2cc(-c3ccco3)nc3ccccc23)cc1	11.2µM*	10µM*	-4.8%
COc1ccc(OCC(=O)Nc2c3c(nn2-c2ccccc2)CS(=O)(=O)C3)cc1	-8.9%	-14.4%	-1.8%
Cc1cccc(C2Nc3cccc4cccc(c34)N2)c1	20µM*	-21.1%	1.5%
CCOC(=O)c1ccc(NC(=O)C(C)Sc2nc(=O)cc(N)n2CCc2ccccc2)cc1 (stereo not given)	0.3%	.	-0.3%
CCc1ccc(N2CC(c3nnc(NC(=O)c4ccco4)s3)CC2=O)cc1 (stereo not given)	-7.3%	.	17.5%
Nc1ccc(N2CCN(C(=O)c3cccs3)CC2)cc1	-10.0%	-16.5%	-13.0%
CCOC(=O)C1CCCN(c2cc(NCCCO)c([N+](=O)[O-])c3nonc23)C1 (stereo not given)	0.0%	25.4%	-6.7%
Cc1cc(C)c(C(=O)O)c(Cl)n1	39.8µM*	-13.6%	-0.6%
COc1cc(Cl)c(C)cc1NC(=O)c1cnc2c(-c3cccc(C)c3)c(C)nn2c1C	-6.7%	.	-5.8%
Cc1cccc(NC(=O)CSCC(=O)Nc2ccc(S(=O)(=O)N3CCOCC3)cc2)c1	-5.4%	-28.0%	-12.9%
COc1cc(C(=O)OCC(=O)Nc2ccc(N3CCOCC3)cc2)ccc1OCC(C)C	50.1µM*	-16.5%	-1.1%
CC(C)(C)c1ccc(-c2nc(S(=O)(=O)c3ccccc3)c(N3CCOCC3)o2)cc1	4.8%	.	20.9%
SMILES	Sm TGR inh	AmpC no deterg	AmpC inh detg
CC(C)n1ncc2c(C(=O)N3CCN(Cc4ccc(Br)s4)CC3)cc(C3CC3)nc21	-28.3%	-2.4%	-16.3%
C[C@H](CO)N1C[C@H](C)[C@@H](CN(C)C(=O)Nc2ccccc2)Oc2ccc(NC(=O)Nc3ccccc3)cc2C1=O	.	84.3%	.
CCCCCCCc1c(O)nc(SCCN2CCOCC2)[nH]c1=O	0.0%	-19.3%	-1.2%
Cc1cccc(C2=N/C(=C\c3cccnc3)C(=O)O2)c1	-16.2%	-30.0%	-0.1%
CCOC(=O)c1[nH]c(C)c(CCC(=O)NCc2ccc(OC)cc2)c1C	3.3%	.	16.0%
CCOC(=O)Cc1nnc(NC(=O)CCc2ccccc2)s1	-5.0%	-21.1%	1.6%
Cc1ccc2nc(Cl)c(C3CC(c4ccco4)=NN3C(=O)CCCC(=O)O)cc2c1 (stereo not given)	35.5µM*	-22.2%	1.6%
COc1cccc(C2Nc3c(F)cc(Br)cc3C3C=CCC32)c1OC (stereo not given)	11.7%	-9.0%	-16.4%
O=C(COC(=O)/C=C/c1ccc(Br)o1)Nc1ccc2[nH]c(=O)[nH]c2c1	?	?	-11.9%
CCOC(=O)c1[nH]c(C)c(C(=O)NCc2cccc(OC)c2)c1C	-10.6%	.	0.0%
O=C(CSc1nnc(NC(=O)C2CC(=O)N(c3ccccc3)C2)s1)NCc1ccco1 (stereo not given)	44.7µM*	-40.7%	2.1%
O=C(NCc1ccccc1)C(c1ccc(O)cc1)N(C(=O)c1cnccn1)c1ccccc1 (stereo not given)	6.3%	-19.5%	?
O=C(CSc1nc2scc(-c3ccco3)c2c(=O)n1-c1ccccc1)NCC1CCCO1 (stereo not given)	3.16µM*	37.4%	-16.5%
O=C(O)CC12CC3CC(C1)CC(n1ncc(NCc4ccco4)c(Cl)c1=O)(C3)C2	11.2µM*	1.2%	5.3%
COc1ccc(-c2cc(C(F)(F)F)n3ncc(C(=O)N4CCCCC4c4cccnc4)c3n2)cc1 (stereo not given)	-2.7%	-0.7%	-7.6%
COc1ccccc1NC(=O)c1ccccc1NC(=O)c1cccs1	-4.3%	-35.7%	-9.3%
Cc1cccc(C2c3[nH]c4ccccc4c3CCN2Cc2cnn(-c3ccc(F)cc3)c2)n1 (stereo not given)	5.8%	-1.7%	5.6%
Cc1cccc(C)c1NC(=O)CN(C)C(C)C(=O)NCC(=O)Nc1ccc(F)c(F)c1F (stereo not given)	-3.5%	-6.5%	0.2%
NS(=O)(=O)c1ccc(Nc2nc(-c3ccc(F)cc3)cs2)cc1	6.9%	-39.3%	5.0%
CC1=CC(c2ccccc2)n2nc(NC(=O)CCCC(=O)O)nc2N1 (stereo not given)	20µM*	2.0%	-7.5%
COc1ccc(C(=O)Nc2ccc(N3CCOCC3)cc2)cc1OC	24.2%	-4.2%	?
Cn1c(=O)[nH]c(=O)c2c1nc(CN1CCN(c3cccc(Cl)c3)CC1)n2Cc1ccccc1Cl	-1.7%	44.7µM*	?
N#CC1=C(S)N(c2ccccc2)C(c2ccc(-c3ccc(Cl)c(Cl)c3)o2)NC1=O (stereo not given)	14.1µM*	10µM*	4.8%
COc1ccc2nc(Cl)c(C3CC(c4ccco4)=NN3C(=O)CCC(=O)O)cc2c1 (stereo not given)	?	-21.2%	-1.3%
O=C(CCN1C(=O)c2ccccc2C1=O)C1=NN[C@@H]2C(=O)N(c3ccc4c(c3)OCO4)C(=O)[C@H]12	25.1µM*	-22.8%	-6.6%
SMILES	Sm TGR inh	AmpC no deterg	AmpC inh detg
O=S(=O)(NCc1ccc(F)cc1)c1ccc(Br)cc1Br	1.6%	-23.5%	-8.2%
O=C(c1cc2ccccc2oc1=O)N1CCN(c2ccc(N3CCOCC3)nn2)CC1	-0.9%	0.141µM*	?
Cc1onc(-c2c(F)cccc2Cl)c1C(=O)ONC(=O)c1ccco1	12.6µM*	-10.9%	-2.5%
COc1ccc(Nc2nc3ccccc3n3c(N)nnc23)cc1	0.6%	.	17.5%
COc1ccccc1N1CCN(C(=O)c2c(C)noc2C)CC1	3.4%	-5.2%	-13.3%
CCc1ccc(C2C(C#N)=C(N)OC3=C2C(=O)CCC3)s1 (stereo not given)	.	-13.0%	3.7%
CCn1c(C(=O)N2CCCC(C(=O)N3CCN(c4ccccc4)CC3)C2)cc2sccc21 (stereo not given)	-8.3%	.	-0.5%
COc1cc2c(cc1OC)C(COc1ccc3c(C)cc(=O)oc3c1)N(C(=O)c1cc(Cl)ccc1OC)CC2 (stereo not given)	-10.2%	.	9.9%
CC(=O)c1cc(-c2ccc(F)cc2)n(CC(=O)NC2CCC(C)CC2)c1C (stereo not given)	9.4%	.	2.1%
O=C(OCN1C(=O)c2ccccc2C1=O)C1CCCCC1	-16.1%	-1.3%	1.4%
Cc1ccc(/C=C/C(=O)N2CC(=O)Nc3ccccc32)o1	8.91µM*	78.4%	1.0%
CN(c1ccccc1)c1nc(N)c(C#N)c(CC#N)c1C#N	-17.5%	-32.3%	-11.5%
CCN(CC)C(=O)c1sc2c(c1C)c(=O)n(CCc1ccccc1)c(=O)n2Cc1ccc(F)cc1Cl	5.8%	.	4.4%
